# Measured values reported in PubChem BioAssay (NCATS).
# Inconclusive results are not listed. Active and inactive are the calls of the source. Unless noted, calls follow the shape of the full dose curve.
# What was measured:
# [1] = qHTS drug screen for cell cycle checkpoint inhibitors in PARPi-resistant BRCA-mutant ovarian cancer cell lines. (AID 1963452); details: PEO1/OlaR viability, CellTiter-Glo luminescence, 96 h, stronger effect = lower value
# Procedure, shortened: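 PEO1, PEO4 and PEO1/OlaR ovarian cancer cells, 600 per well, exposed 96 h at 37C to a dilution series. Viability read by CellTiter-Glo luminescence, normalized to DMSO and empty wells; activity summarized as Z-AUC.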
# [2] = biological target: Nuclear receptor subfamily 1 group I member 2 (Homo sapiens) (UniProt O75469); experiment: Dual reporter qHTS for antagonist of Pregnane X Receptor (hPXR) against the NCATS DSHEA and TCM libraries: Luminescence Readout (AID 1920060; active = well fitted curve in the direction sought with a large enough effect; an effect the other way counts as inactive or inconclusive;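 also: HepG2 cells carrying hPXR luciferase reporter stimulated with rifampicin at 2 µM; 0% is about no effect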); details: hPXR dual reporter cells, luciferase luminescence, antagonist mode; series mostly up to 40 µM
# Procedure, shortened: (§1)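 In antagonist mode, 2 uM rifampicin was added to hPXR-Luc HepG2 cells alongside test substances, incubated 24 h at 37 C; luminescence gave reporter activity, and CellTiter-Fluor fluorescence (405/540 nm) gave viability.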
# [3] = Dual reporter qHTS for antagonist of Pregnane X Receptor (hPXR) against the NCATS DSHEA and TCM libraries: Fluorescence Readout (AID 1920061; active = well fitted curve in the direction sought with a large enough effect; an effect the other way counts as inactive or inconclusive; also: 0% is about no effect); details: PXR dual reporter cells, antagonist mode; series mostly up to 40 µM
# Procedure, shortened: as §1
# [4] = qHTS for identification of novel therapeutic agents for treatment of microphthalmiaassociated transcription factor (MiT) renal cell carcinoma (RCC) (AID 1963991); details: CellTiter-Glo, 48 h, stronger effect = lower value
# Procedure, shortened: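 Curves over 11 concentrations were fitted to CellTiter-Glo luminescence, scaled between empty wells (0%) and DMSO (100%) viability. Cells were UOK109, UOK124 and UOK145 TFE3-fusion RCC lines at 500/well, exposed 48 hours at 37 C.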
# [5] = biological target: Nuclear receptor subfamily 1 group I member 2 (Homo sapiens) (UniProt O75469); experiment: Dual reporter qHTS for agonist of Pregnane X Receptor (hPXR) against the NCATS DSHEA and TCM libraries: Luminescence readout (AID 1920059; active = well fitted curve in the direction sought with a large enough effect; an effect the other way counts as inactive or inconclusive; also: potency is read from the fitted curve at half-maximal effect); details: hPXR dual reporter cells, luciferase luminescence agonist; series mostly up to 40 µM
# From the text: Assay Development and Screening Technology Laboratory (ADST)
# National Center for Advancing Translational Sciences (NCATS), Rockville, MD
# National Institute of Health (NIH), Bethesda, Maryland
# Dietary Supplements and Natural Products have minor oversight of their safety and efficacy. We assembled a collection of Dietary Supplements and Natural Products (DSNP) as well as Traditional Chinese Medicinal (TCM) Plant extracts, which were screened against an in vitro panel of assays, including a liver cytochrome p450 enzyme panel, CAR/PXR signaling pathways, and P-gp transporter assays, to assess their activity. This pipeline facilitated the interrogation of Natural Product-Drug Interaction (NaPDI) through prominent metabolizing pathways. In addition, we compared the activity profiles of the DSNP/TCM substances with those of an approved drug collection. Many of the approved drugs have well-annotated mechanisms of action (MOA) while the MOAs for most of the DSNP and TCM samples remain unknown. Based on the premise that compounds with similar activity profiles tend to share similar targets or MOA, we clustered the library activity profiles to identify overlap with the NCATS Pharmaceutical Collection to predict the MOAs of the DSNP/TCM substances. Overall, we highlight four significant bioactivity profiles (measured by p-values) as examples of this prediction. To assess broad cytotoxicity, we employed screening against a HepG2 cell line. In addition, transporter-mediated drug interactions are utilized in the characterization of DDIs using a P-glycoprotein (P-gp) assays. To profile potential P-gp activity, a differential cell viability was measured against two cell lines: a parental KB-3-1 human cervical adenocarcinoma cell line and the drug-resistant subline KB-8-5-11 that overexpresses P-gp.
# To this end, we profiled both collections for potential CAR and/or PXR activity, employing a previously published 1536-well qHTS assay.
# [1] […]
# 8; Read; Fluorescence; ViewLux plate reader. […]
# 11; Read; Luminescence; ViewLux plate reader. […]
# [6] = measured here: PEO1 parental Z-AUC
# [7] = TFE3-RCC UOK109 viability, measured here: UOK109 Z-AUC
# [8] = TFE3-RCC viability, measured here: UOK124 Z-AUC
# [9] = TFE3-RCC viability, measured here: UOK145 Z-AUC
# Chain of Nuclear receptor subfamily 1 group I member 2 (Homo sapiens) (O75469 whole entry, looked up): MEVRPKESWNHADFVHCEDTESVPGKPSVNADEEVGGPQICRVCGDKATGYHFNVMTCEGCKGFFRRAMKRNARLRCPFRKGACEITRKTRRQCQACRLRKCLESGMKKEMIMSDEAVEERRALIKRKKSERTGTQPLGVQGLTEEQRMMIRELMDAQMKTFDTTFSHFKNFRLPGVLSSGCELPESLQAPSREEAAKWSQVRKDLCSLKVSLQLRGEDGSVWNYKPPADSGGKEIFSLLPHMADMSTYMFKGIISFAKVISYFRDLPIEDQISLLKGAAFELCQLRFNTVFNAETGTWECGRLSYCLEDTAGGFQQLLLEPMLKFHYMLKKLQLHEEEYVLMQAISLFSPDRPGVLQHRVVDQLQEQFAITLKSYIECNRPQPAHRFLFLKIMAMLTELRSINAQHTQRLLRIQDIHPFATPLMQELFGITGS
smiles,measurement,setting,value
CC(C)[C@H](CO)Nc1nc(Nc2ccc(C(=O)O)c(Cl)c2)c2ncn(C(C)C)c2n1,Z-AUC,[1],-0.776 (inactive)
same,Z-AUC,[1]; [6],0.263
same,Z-AUC,[1]; measured here: PEO4 Z-AUC,0.0501
CC(C)(C(=O)NCC(F)(F)C(F)(F)F)C(=O)N[C@@H]1C(=O)Nc2ccccc2-c2ccccc21,Z-AUC,[1],0.455 (inactive)
same,Z-AUC,[1]; [6],0.706
same,Z-AUC,[1]; measured here: PEO4 Z-AUC,0.383
COc1ccc(C2CC(c3ccccc3)=NN2c2ccc(S(N)(=O)=O)cc2)cc1 (centres undefined),Z-AUC,[1],-0.424 (inactive)
same,Z-AUC,[1]; [6],-0.864
same,Z-AUC,[1]; measured here: PEO4 Z-AUC,-0.548
COc1cc(NC(=O)c2ccc(-c3ccc(Cl)cc3)o2)cc(OC)c1,Z-AUC,[1],-0.479 (inactive)
same,Z-AUC,[1]; [6],-0.389
same,Z-AUC,[1]; measured here: PEO4 Z-AUC,-0.303
Cc1nc(N)sc1-c1ccnc(Nc2ccc(N3CCOCC3)cc2)n1,Z-AUC,[1],-0.158 (inactive)
same,Z-AUC,[1]; [6],-0.029
same,Z-AUC,[1]; measured here: PEO4 Z-AUC,-0.545
COc1cc2ncnc(Nc3ccc(F)c(Cl)c3)c2cc1OCCCN1CCOCC1,Z-AUC,[1],0.988 (inactive)
same,Z-AUC,[1]; [6],0.863
same,Z-AUC,[1]; measured here: PEO4 Z-AUC,0.585
COc1ccc(-c2coc3cc(O)ccc3c2=O)cc1,outcome,[2],inactive
same,outcome,[3],inactive
same,z-score,[4]; [7],0.416
same,z-score,[4]; [8],0.783
same,z-score,[4]; [9],0.452
Oc1ccc(C2=Cc3ccc(O)cc3OC2)cc1,Z-AUC,[1],-0.664 (inactive)
same,Z-AUC,[1]; [6],-0.782
same,Z-AUC,[1]; measured here: PEO4 Z-AUC,-0.812
CN(C[C@@H]1COCCO1)S(=O)(=O)Nc1ccc2ccc3ncc(-c4cnn(C)c4)cc3c(=O)c2c1,Z-AUC,[1],-0.656 (inactive)
same,Z-AUC,[1]; [6],-0.332
same,Z-AUC,[1]; measured here: PEO4 Z-AUC,-0.0714
O=C(Nc1ccccc1-c1cn2c(CN3CCNCC3)csc2n1)c1cnc2ccccc2n1,Z-AUC,[1],0.244 (inactive)
same,Z-AUC,[1]; [6],0.118
same,Z-AUC,[1]; measured here: PEO4 Z-AUC,-0.298
CC(C)n1cnc2c(NCCCCCCNC(=O)OC(C)(C)C)nc(NCCO)nc21,Z-AUC,[1],0.728 (inactive)
same,Z-AUC,[1]; [6],0.841
same,Z-AUC,[1]; measured here: PEO4 Z-AUC,1.56
COc1cc(O)c2c(c1)C(=O)c1cc(C)cc(O)c1C2=O,Potency,[5],inactive
same,outcome,[2],inactive
same,outcome,[3],inactive
same,z-score,[4]; [7],1.36
same,z-score,[4]; [8],1.13
same,z-score,[4]; [9],1.08
C[C@]12CCC3c4ccc(O)cc4CCC3C1CCC2=O (some centres undefined),Z-AUC,[1],1.36 (inactive)
same,Z-AUC,[1]; [6],0.945
same,Z-AUC,[1]; measured here: PEO4 Z-AUC,1.78
NC(=O)[C@@H](CCC(F)(F)F)N(Cc1ccc(-c2ncon2)cc1F)S(=O)(=O)c1ccc(Cl)cc1,Z-AUC,[1],0.459 (inactive)
same,Z-AUC,[1]; [6],0.342
same,Z-AUC,[1]; measured here: PEO4 Z-AUC,0.442
C[C@H](NC(=O)C(=O)Nc1ccccc1C(C)(C)C)C(=O)N[C@@H](CC(=O)O)C(=O)COc1c(F)c(F)cc(F)c1F,Z-AUC,[1],0.426 (inactive)
same,Z-AUC,[1]; [6],0.799
same,Z-AUC,[1]; measured here: PEO4 Z-AUC,1.06
CO[C@H]1C[C@@H]2CC[C@@H](C)[C@@](O)(O2)C(=O)C(=O)N2CCCC[C@@H]2C(=O)O[C@H]([C@@H](C)C[C@@H]2CC[C@H](O)[C@H](OC)C2)CC(=O)[C@H](C)C=C(C)[C@@H](O)[C@@H](OC)C(=O)[C@H](C)C[C@H](C)C=CC=CC=C1C,Z-AUC,[1],-0.986 (inactive)
same,Z-AUC,[1]; [6],-0.581
same,Z-AUC,[1]; measured here: PEO4 Z-AUC,-0.84
COCCOC(=O)C1=C(C)NC2=C(C(=O)CC(c3ccccc3OC)C2)C1c1cccc(O)c1 (centres undefined),Z-AUC,[1],-0.198 (inactive)
same,Z-AUC,[1]; [6],0.425
same,Z-AUC,[1]; measured here: PEO4 Z-AUC,0.517
CC1(C)CCC(CN2CCN(c3ccc(C(=O)NS(=O)(=O)c4ccc(NCC5CCOCC5)c([N+](=O)[O-])c4)c(Oc4cnc5[nH]ccc5c4)c3)CC2)=C(c2ccc(Cl)cc2)C1,Z-AUC,[1],0.0291 (inactive)
same,Z-AUC,[1]; [6],0.742
same,Z-AUC,[1]; measured here: PEO4 Z-AUC,0.833
O=c1cc(-c2ccc(O)cc2)oc2cc(O)cc(O)c12,Potency,[5],31.6 µM (active)
same,outcome,[2],inactive
same,outcome,[3],inactive
same,Z-AUC,[1],0.475 (inactive)
same,Z-AUC,[1]; [6],0.649
same,Z-AUC,[1]; measured here: PEO4 Z-AUC,0.805
NS(=O)(=O)c1cccc2c1C(=O)c1cccc(O)c1C2=O,Z-AUC,[1],-1.32 (inactive)
same,Z-AUC,[1]; [6],-1.19
same,Z-AUC,[1]; measured here: PEO4 Z-AUC,-1.74
O=c1cc(N2CCOCC2)oc2c(-c3cccc4c3sc3ccccc34)cccc12,Z-AUC,[1],0.27 (inactive)
same,Z-AUC,[1]; [6],0.135
same,Z-AUC,[1]; measured here: PEO4 Z-AUC,0.0636
Clc1ccc(CCC(Cn2ccnc2)Sc2c(Cl)cccc2Cl)cc1 (centres undefined),Z-AUC,[1],1.27 (inactive)
same,Z-AUC,[1]; [6],0.807
same,Z-AUC,[1]; measured here: PEO4 Z-AUC,0.874
O=C(NOCC(O)CO)c1cc(Br)c(F)c(F)c1Nc1ccc(I)cc1F (centres undefined),Z-AUC,[1],0.348 (inactive)
same,Z-AUC,[1]; [6],0.513
same,Z-AUC,[1]; measured here: PEO4 Z-AUC,0.38
Nc1ncnc2c1nc(Cl)n2[C@@H]1O[C@H](CO)[C@@H](O)[C@@H]1O,Z-AUC,[1],0.764 (inactive)
same,Z-AUC,[1]; [6],-0.225
same,Z-AUC,[1]; measured here: PEO4 Z-AUC,-0.377
CCS(=O)(=O)N1CC(CC#N)(n2cc(-c3ncnc4[nH]ccc34)cn2)C1,Z-AUC,[1],0.685 (inactive)
same,Z-AUC,[1]; [6],0.902
same,Z-AUC,[1]; measured here: PEO4 Z-AUC,0.44
Cc1ccc(C(=O)Nc2cccc(C(F)(F)F)c2)cc1Nc1nc(-c2cccnc2)nc2c1cnn2C,Z-AUC,[1],0.462 (inactive)
same,Z-AUC,[1]; [6],0.182
same,Z-AUC,[1]; measured here: PEO4 Z-AUC,0.562
O=C(Nc1ccccc1Br)N[C@@H]1CCN(c2ccc(C(F)(F)F)cn2)C1,Z-AUC,[1],-0.871 (inactive)
same,Z-AUC,[1]; [6],0.714
same,Z-AUC,[1]; measured here: PEO4 Z-AUC,0.446
